The supplement of paper PMC12340641
Counter-ions that a name gives are not always drawn.

Biological target: IKZF1 (dCK*-IKZF1 fusion in HEK293FT) (UniProt Q13422)
Test: inhibition of IKZF1 HTRF signal (DMSO = 0%, pomalidomide 10 uM = 100%); higher = lower IKZF1 protein level
Settings: compound concentration: 5 uM, overnight (~20 h)
How it was run: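 Percent inhibition of IKZF1 signal was calculated per plate with vehicle and a reference degrader as anchors. The anchors were 0% for vehicle and 100% for the degrader, applied to background-subtracted 665/620 nm time-resolved FRET ratios from a commercial HTRF total-IKZF1 kit. Signal came from HEK293FT cells stably expressing an IKZF1 fusion, treated overnight at 37 °C with 5 μM compound in single wells of 384-well plates.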

Chain of IKZF1 (dCK*-IKZF1 fusion in HEK293FT) (Q13422 whole entry, looked up, the tested form may be a part): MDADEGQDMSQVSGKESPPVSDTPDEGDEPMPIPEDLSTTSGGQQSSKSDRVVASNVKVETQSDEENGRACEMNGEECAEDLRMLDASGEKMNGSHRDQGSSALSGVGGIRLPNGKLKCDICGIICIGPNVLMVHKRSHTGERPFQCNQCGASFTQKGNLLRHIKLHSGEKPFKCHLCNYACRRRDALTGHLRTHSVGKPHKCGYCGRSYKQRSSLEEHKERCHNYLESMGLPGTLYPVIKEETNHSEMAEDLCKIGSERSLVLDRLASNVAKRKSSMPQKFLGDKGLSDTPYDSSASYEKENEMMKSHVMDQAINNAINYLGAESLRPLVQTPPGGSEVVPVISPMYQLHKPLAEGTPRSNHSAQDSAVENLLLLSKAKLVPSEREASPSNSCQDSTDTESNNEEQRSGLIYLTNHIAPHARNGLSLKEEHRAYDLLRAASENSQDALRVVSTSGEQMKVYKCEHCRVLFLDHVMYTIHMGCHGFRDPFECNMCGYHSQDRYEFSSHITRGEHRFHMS

SMILES	inhibition of IKZF1 HTRF signal [%]
COc1cc(N2CCC(N3CCN(C(=O)CNc4cccc5c4C(=O)N(C4CCC(=O)NC4=O)C5=O)CC3)CC2)ccc1Nc1ncc(Cl)c(Nc2ccccc2P(C)(C)=O)n1 (stereo not drawn)	111
N#CC(c1ccccc1)(c1ccccc1)c1ccccc1Cl	-37.8
COc1cc([C@@H]2c3cc4c(cc3[C@@H](O[C@@H]3O[C@@H]5CO[C@@H](C)O[C@H]5[C@H](O)[C@H]3O)[C@H]3COC(=O)[C@H]23)OCO4)cc(OC)c1OP(=O)(O)O [Etoposide phosphate]	-12.6
CCn1c(=O)[nH]c2cc(Cl)c(Cl)cc21	-7.25
CC(C)COCC(CN(Cc1ccccc1)c1ccccc1)N1CCCC1 (stereo not drawn) [bepridil]	21.1
COC(=O)Nc1ccc(-c2nc(N3CCOCC3)c3cnn(C4CCN(Cc5cccnc5)CC4)c3n2)cc1	-7.75
Cc1cc(N2CCCCC2)nc2ccccc12	-32
OCCN=CCNc1ccc(NCCNCCO)c2c(O)c3c(O)ccc(O)c3c(O)c12 [Mitoxantrone HCl]	-45.5
FC(F)(F)c1cc(NC(=S)Nc2ccc(Br)cc2-c2nnn[nH]2)cc(C(F)(F)F)c1	-39

Tested on: HEK293FT dCK*-only
Test: relative growth in counter assay (no AraC = 100%, AraC + DMSO = 0%); higher = more growth rescue independent of IKZF1
Settings: compound concentration: 5 uM; AraC concentration: 0.3 uM; overnight pretreatment + 4 days AraC
How it was run: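 Nuclei were counted by imaging after Hoechst 33342 staining on day 5, in HEK293FT cells (300/well, 384-well) expressing only an engineered kinase construct. Compound at 5 μM went in 2 h after seeding, followed after overnight at 37 °C by a nucleoside suicide substrate at 0.3 μM plus medium for 4 days. Per plate, wells lacking suicide substrate defined 100% and those with substrate plus vehicle defined 0%.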

SMILES	relative growth in counter assay [%]
CN1CCN(CCCN2c3ccccc3Sc3ccc(C(F)(F)F)cc32)CC1	23.1
COc1ncnc(NS(=O)(=O)c2ccc(N)cc2)c1OC	-8.08
Nc1ncnc2c1ncn2[C@@H]1O[C@H](COP(=O)(O)OP(=O)(O)OP(=O)(O)OP(=O)(O)OC[C@H]2O[C@@H](n3cnc4c(N)ncnc43)C(O)C2O)C(O)C1O (stereo partly drawn) [P1,P4-DI(adenosine-5')tetraphosphate ammonium salt]	5.12
C=C1/C(=C\C=C2/CCC[C@]3(C)[C@@H]([C@H](C)CCCC(C)(C)O)CC[C@@H]23)C[C@@H](O)C[C@@H]1O [Calcitriol (Rocaltrol)]	31.2
C=C1C(=O)O[C@@H]2C=C(C)CCC=C(C)CC[C@@H]12 [costunolide]	-18.2
CO[C@@]12[C@@H]3NC3CN1C1=C(C(=O)C(N)=C(C)C1=O)[C@@H]2COC(N)=O (stereo partly drawn)	-33.6
CO[C@H]1CC[C@H](N2C(=O)CNc3ncc(-c4ccc(C(C)(C)O)nc4)nc32)CC1	-9.67
CN1CCC[C@@H]1CCO[C@](C)(c1ccccc1)c1ccc(Cl)cc1	6.03
CCOC(=O)C1=C(C)NC(C)=C(C(=O)OC)C1c1cccc([N+](=O)[O-])c1 (stereo not drawn)	-1.02
O=C(/C=C/c1ccc(O)c(O)c1)c1ccc(O)cc1O [Butein]	-27.3
CC[C@@]1(O)C(=O)OCc2c1cc1n(c2=O)Cc2c-1nc1cc(F)c(C)c3c1c2[C@@H](N)CC3.CS(=O)(=O)O [Exatecan Mesylate]	-35.8
CO[C@H]1O[C@@H]2O[C@@]3(C)CC[C@H]4[C@H](C)CC[C@@H]([C@H]1C)[C@@]24OO3 [Artemether]	-14.4
CN1CCC(=C2c3ccccc3Sc3ccccc32)CC1	-4.99
CCCCCCCCCCCCCCCC[N+](C)(C)Cc1ccccc1 [Benzyldimethylhexadecylammonium chloride hydrate]	-20.7
Nc1ncn([C@H]2C[C@H](O)[C@@H](CO)O2)c(=O)n1 [decitabine]	-31.5
Cc1ncsc1-c1ccc(CNC(=O)[C@@H]2C[C@@H](O)CN2C(=O)[C@@H](NC(=O)COCCCCOc2ccc(-c3ccc(N4C(=S)N(c5ccc(C#N)c(C(F)(F)F)c5)C(=O)C4(C)C)cc3)cc2)C(C)(C)C)cc1	72.3
NC(=S)N/N=C/c1ncccc1N [Triapine]	-34.8
FC(F)(F)c1ccccc1-c1cc(C(F)(F)F)c2[nH]c(C3=NOC4(CCCCC4)C3)nc2c1	-7.93
NC(=O)c1ccc[n+]([C@@H]2O[C@H](COP(=O)(O)OP(=O)(O)OC[C@H]3O[C@@H](n4cnc5c(N)ncnc54)[C@H](O)[C@@H]3O)[C@@H](O)[C@H]2O)c1	5.09
O=C(O)c1cc([N+](=O)[O-])ccc1NCCCc1ccccc1	-2.81

SMILES	relative growth in counter assay [%]
COc1cc([C@@H]2c3cc4c(cc3[C@@H](O[C@@H]3O[C@@H]5COC(c6cccs6)O[C@H]5[C@H](O)[C@H]3O)[C@H]3COC(=O)C23)OCO4)cc(OC)c1O (stereo partly drawn) [Teniposide]	-34.3
COc1cc(C(=O)NS(=O)(=O)c2ccccc2C)ccc1Cc1cn(C)c2ccc(NC(=O)OC3CCCC3)cc12 [Zafirlukast]	-15.2
C=CCNc1c(O)cc2c(O)c1C[C@@H](C)C[C@H](OC)[C@H](O)[C@@H](C)/C=C(\C)[C@H](OC(N)=O)[C@@H](OC)/C=C\C=C(/C)C(=O)N2 [Retaspimycin (Hydrochloride)]	-34.5
CCCCCCCCCCC(CO)CCCCCCCC (stereo not drawn) [2-Octyldodecan-1-ol]	-4.55
Oc1cc(O)c2cc(O)c(-c3cc(O)c(O)c(O)c3)[o+]c2c1 [delphinidin]	-7.27
CNCCC(Oc1ccc(C(F)(F)F)cc1)c1ccccc1 (stereo not drawn) [Fluoxetine HCl]	-5.41
C=C1/C(=C/C=C2\CCC[C@]3(C)[C@@H]([C@H](C)/C=C/[C@@H](C)C(C)C)CC[C@@H]23)C[C@@H](O)C[C@@H]1O [Doxercalciferol (Hectorol)]	1.09
O=C(O)c1cc(/N=N/c2ccc(O)c(C(=O)O)c2)ccc1O	-4.73
CCN(CCCCCOCC(=O)N[C@H](C(=O)N1C[C@H](O)C[C@H]1C(=O)N[C@@H](C)c1ccc(-c2scnc2C)cc1)C(C)(C)C)CCOc1ccc(C(=O)c2c(-c3ccc(O)cc3)sc3cc(O)ccc23)cc1	13.8
CC(C)(C)c1ccc(-c2nc3cccc(N4CCN(Cc5ccc6nccnc6c5)CC4)c3[nH]2)cc1	5.2
COc1cc(N2CCC(N3CCN(C(=O)CNc4cccc5c4C(=O)N(C4CCC(=O)NC4=O)C5=O)CC3)CC2)ccc1Nc1ncc(Cl)c(Nc2ccccc2P(C)(C)=O)n1 (stereo not drawn)	-29.6
N#CC(c1ccccc1)(c1ccccc1)c1ccccc1Cl	1.13
COc1cc([C@@H]2c3cc4c(cc3[C@@H](O[C@@H]3O[C@@H]5CO[C@@H](C)O[C@H]5[C@H](O)[C@H]3O)[C@H]3COC(=O)[C@H]23)OCO4)cc(OC)c1OP(=O)(O)O [Etoposide phosphate]	-33.9
CCn1c(=O)[nH]c2cc(Cl)c(Cl)cc21	6.81
CC(C)COCC(CN(Cc1ccccc1)c1ccccc1)N1CCCC1 (stereo not drawn) [bepridil]	-3.99
COC(=O)Nc1ccc(-c2nc(N3CCOCC3)c3cnn(C4CCN(Cc5cccnc5)CC4)c3n2)cc1	-33
Cc1cc(N2CCCCC2)nc2ccccc12	-2.77
OCCN=CCNc1ccc(NCCNCCO)c2c(O)c3c(O)ccc(O)c3c(O)c12 [Mitoxantrone HCl]	-34.8
FC(F)(F)c1cc(NC(=S)Nc2ccc(Br)cc2-c2nnn[nH]2)cc(C(F)(F)F)c1	-37.2
